Source: PubChem BioAssay (Buhrlage Lab, Dana-Farber Cancer Institute and Novartis Institutes for BioMedical Research (Cambridge, Mass))
USP17 inh: inhibitors of human USP17 deubiquitinase | inhibition, % at 50 µM | hit rate 6.5% among 47,000 | A8MUK1 | purified USP17, Ub-rhodamine cleavage fluorescence, 3 h
USP30 inh: human USP30 deubiquitinase inhibition; purified USP30, Ub-rhodamine cleavage fluorescence; inhibition, % at 25 µM; hit rate 5.3% among 47,000
USP28 block: inhibitors of human USP28 deubiquitinase | AID 1645857 | purified USP28, Ub-rhodamine cleavage fluorescence, 30 min | hit rate 3% among 47,000 | Q96RU2 | inhibition, % at 25 µM
USP8 block: blocks human USP8 ubiquitin-rhodamine cleavage; purified USP8, Ub-rhodamine cleavage fluorescence, 30 min; inhibition, % at 20 µM; AID 1645853; P40818; hit rate 4.2% among 47,000
Of the large screens only hits and unclear results are named; the others gave an inactive call. Hits are enriched below; roughly 13% of the tested compounds scored in any of these assays. Cut-off read from the data, not from the text of the source: active = inhibition above about 30%; inactive = the rest.

Cc1ccc(-n2nnc(C(=O)Nc3ccccc3)c2C)cc1	USP17 inh 49.4
COCCCNS(=O)(=O)c1ccc2c(c1)CCN2C(=O)C1CC1	none
C=C(NC(=O)C(=C)NC(=O)c1ccc2c(n1)-c1coc(n1)C(=C)NC(=O)C(=C)NC(=O)c1nc(oc1C)C(=C)NC(=O)C(C(C)(C)O)NC(=O)C(=C)NC(=O)c1nc(oc1C)/C(=C/C)NC(=O)C(C(C)O)NC(=O)c1csc-2n1)C(N)=O (stereo unspecified)	USP17 inh 36
CCOc1ccc2nc(C(=O)NCc3ccc4c(c3)OCO4)cn2n1	USP17 inh 32, USP30 inh 41
O=C(c1cn2ccccc2n1)N1CCN(Cc2cccc(F)c2)CC1	none
Cc1ccccc1-c1nnc(-c2cnc3onc(C4CC4)c3c2)o1	none
O=C(Cc1ccc(Cl)cc1)N1CCC(c2nc3ccccc3[nH]2)CC1	none
Cc1ccc(C)c(CSc2ncnc3nc[nH]c23)c1	USP28 block 40
O=C(CCCn1c(=O)[nH]c2cc(Cl)ccc2c1=O)N1CCc2ccccc2C1	USP17 inh 55, USP8 block 69
O=C(Nc1cccnc1)C1CCN(c2ccc([N+](=O)[O-])cn2)CC1	none
CN(Cc1ccccc1)C(=O)Cn1cnc2c(cnn2C)c1=O	none
COCCn1c(=O)[nH]c2cc(-c3nc(-c4ccc(F)cc4)no3)ccc2c1=O	none
NC(=O)C1(N2CCCCC2)CCN(C(=O)c2[nH]nc3c2CCc2ccccc2-3)CC1	USP17 inh 59.1, USP8 block 86.5
CCc1nc2cc(NC(=O)c3cccc(N4CCCC4=O)c3)ccc2n1C	USP28 block 62
O=C(OCc1ccc(Br)cc1)c1ccc2ccccc2n1	USP28 block 82
COc1ccccc1NC(=O)NCc1nc(-c2ccc(C(F)(F)F)cc2)no1	USP30 inh 46
CCc1cc2cc3c(cc2nc1SCC(=O)N1CC(=O)Nc2ccccc21)OCO3	USP17 inh 35.2
Cc1cccc(C(=O)Nc2ccc3c(c2)nc(CCN2CCCCC2)n3C)c1	none
COc1ccc(NC(=O)c2ccc(N3C(=O)N4CCc5c([nH]c6ccc(OC)cc56)[C@@]4(C)C3=O)cc2)cc1	USP8 block 31
Cc1cc(CN2C(=O)NC(C)(c3cc4ccccc4o3)C2=O)on1 (stereo unspecified)	none
O=C(NCCN1CCOCC1)c1ccc(-c2ccccc2Cl)o1	none
Cc1noc(-c2cc(=O)n(CC(=O)NCc3ccccc3)c3ccccc23)n1	USP17 inh 53.4
COc1cc(O)ccc1CN1CCCCC12Cc1ccccc1CNC2=O (stereo unspecified)	none
COc1cccc(N2C(=O)N3CCc4c([nH]c5ccc(OC)cc45)[C@@]3(C)C2=O)c1	none
COc1cccc2sc(N3CCN(c4nc5ccccc5s4)CC3)nc12	USP17 inh 77
CCc1nc2c(C#N)c(-c3ccc(Cl)cc3)ccn2n1	USP17 inh 66.4, USP30 inh 83.4, USP28 block 41.5, USP8 block 36.4
N#Cc1cccc(NC(=O)/C=C/c2cccc3ccccc23)c1	USP17 inh 35
CC(=O)O[C@H]1C[C@H](OC(C)=O)[C@]2(C)C1[C@H](C)C[C@@H]1OC(=O)C(CN3CCCCC3)[C@H]1[C@@H]2O (stereo partly specified)	none
Cc1noc(C)c1CN1CCC(N2CCN(C(=O)c3cccn3C)CC2=O)CC1	none
Cc1ccc2nc(N(CCCN(C)C)C(=O)COc3ccccc3)sc2c1	USP17 inh 35.6, USP30 inh 41.0
CC[C@@H]1CCC[C@H](C)CC[C@@H](O[C@@H]2O[C@@H](C)[C@@H](O)[C@@H](N)[C@H]2O)[C@H](CC)CCCNC1=O	USP17 inh 83.0, USP30 inh 94.9, USP28 block 82.5
COc1ccc(-c2noc(CC(=O)Nc3ccccc3OC)n2)cc1	none
CCOC(=O)c1cc2c(ccn2-c2ccc(F)cc2)n1CC(=O)Nc1ccc2c(c1)OCCO2	USP8 block 54
COc1ccc(CCNC(=O)c2ccccc2N2C(=O)N3CCc4c([nH]c5ccc(OC)cc45)[C@@]3(C)C2=O)cc1	USP17 inh 43, USP30 inh 41
O=C(NCCCN1CCN(c2ccc(F)cc2)CC1)C1CCCN(S(=O)(=O)N2CCCCCC2)C1 (stereo unspecified)	none (no result: USP17 inh)
CCOc1ccc(CCNC(=O)c2cc(C)n(-c3ccccc3)n2)cc1	none
Cc1nn2c(CNC(=O)c3cccc(N(C)C)c3)c(C)nc2s1	none
CC(C)CCNC(=O)c1ccc2c(=O)n(C3CCCC3)c(=O)[nH]c2c1	USP8 block 34
CCc1noc(Cn2cnc3c4ccccc4n(CC(=O)NC4CCCCC4)c3c2=O)n1	USP17 inh 46, USP30 inh 69, USP28 block 53
Cc1cccc(O)c1C(=O)O[C@H](C)c1cccc2nc3c(C(=O)O)cccc3nc12	USP17 inh 38.5
Cc1c(C(=O)OCCOc2ccccc2F)oc2ccc(Br)cc12	none
